Compounds without any hit were thinned out: in the full panel of roughly 83,000, 20% have a hit.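 Treatment: one concentration, 48 hours, 96-well format. Scoring: percent growth, with anything below 10 considered active.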 Values without a mark were called inactive. Calls of active or inactive are those of the source.

Some test systems named below: HCT-15 colon; HT29 colon; SNB-75 CNS; SNB-19 CNS; U251 CNS; PC-3 prostate; SK-MEL-5 melanoma; UACC-62 melanoma; LOX IMVI melanoma; SK-MEL-28 melanoma.
Assay in all cases: NCI-60 one-dose screen, 48 h (100 = growth as untreated, 0 = no growth, -100 = all killed)
Holding throughout (settings): 10 µM unless noted

In the case of `O=c1[nH]nc(-c2ccc(Cl)cc2)cc1Cc1ccccc1`, the growth was 103% in the assay with HCT-15 colon; 108% with HT29 colon; 88.3% with SNB-75 CNS; 101% in the assay on SNB-19 CNS; 92.5% in the assay with U251 CNS; 90.9% in the assay on PC-3 prostate. Further, the growth is 105% in the assay on SK-MEL-5 melanoma, 79.3% in the assay on UACC-62 melanoma, 93.4% in the assay with LOX IMVI melanoma and 114% in the assay with SK-MEL-28 melanoma.
For `CC(=O)NCC(=O)Nc1ccc(-c2nnc3ccccn23)nc1.CC(=O)NCC(=O)Nc1ccc(-c2nnc3ccccn23)nc1.[Pt+2]`, the growth with HCT-15 colon is 109%; with HT29 colon it was 98.3%; with SNB-75 CNS it was 132%; in the assay on SNB-19 CNS it was 107%; with U251 CNS, 99.4%; in the assay with PC-3 prostate, 101%. Besides, the growth in the assay on SK-MEL-5 melanoma was 108%; in the assay on UACC-62 melanoma, 110%; with LOX IMVI melanoma, 106%; with SK-MEL-28 melanoma it was 118%.
`Clc1ccc(-c2nc(NCCc3ccccc3)nc3c(NCCc4ccccc4)cnn23)cc1`: the growth was 72.9% in the assay with HCT-15 colon; 41.9% with HT29 colon; 85.6% in the assay with SNB-75 CNS; 85.6% in the assay with SNB-19 CNS; 48.4% in the assay with U251 CNS; 51.7% in the assay on PC-3 prostate. In addition, the growth is 94.2% with SK-MEL-5 melanoma, 73.2% in the assay on UACC-62 melanoma, 60.9% in the assay on LOX IMVI melanoma and 75.2% in the assay with SK-MEL-28 melanoma.
Consider `COc1cc2ccccc2cc1C(=O)NC(=S)Nc1ccc(-c2nc3ccccc3[nH]2)cc1`, for which the growth in the assay on HCT-15 colon was 78.5%; with HT29 colon, 72.7%; with SNB-75 CNS, 54.4%; in the assay on SNB-19 CNS, 86.6%; in the assay with U251 CNS, 75.2%; in the assay with PC-3 prostate it was 90.6%. Also, the growth with SK-MEL-5 melanoma is 42.5%; with UACC-62 melanoma, 93%; with LOX IMVI melanoma, 60.5%; with SK-MEL-28 melanoma, 90.1%.
As for `CCCCCCNc1cc(C)nc2ccc(OC)cc12`, the growth was 60.9% in the assay with HCT-15 colon; 19.6% in the assay on HT29 colon; 89.2% in the assay on SNB-75 CNS; 77.1% in the assay on SNB-19 CNS; 55.1% in the assay on U251 CNS; 65.9% in the assay with PC-3 prostate. Besides, the growth was 35% with SK-MEL-5 melanoma, 64.1% in the assay on UACC-62 melanoma, 61.4% in the assay on LOX IMVI melanoma and 67.9% in the assay with SK-MEL-28 melanoma.
With `Fc1ccc(Nc2ccc3cc(OCCCN4CCOCC4)ccc3n2)cc1F`, the growth with HCT-15 colon was 28.7%; with HT29 colon, -6.89% (active); in the assay with SNB-75 CNS, 48.6%; with SNB-19 CNS, 64.9%; in the assay with U251 CNS, 41.7%; in the assay on PC-3 prostate it was 45.2%. In addition, the growth in the assay on SK-MEL-5 melanoma is 60%; with UACC-62 melanoma, -19.8% (active); in the assay with LOX IMVI melanoma it was -46.9% (active); in the assay with SK-MEL-28 melanoma, 43.4%.
`CN(C)CN1CCN(c2ccc3nc(-c4ccc5nc(-c6ccc(C(F)(F)F)cc6)[nH]c5c4)[nH]c3c2)CC1`: the growth with HCT-15 colon was 91.6%; in the assay on HT29 colon, 29.3%; in the assay on SNB-75 CNS it was 38.8%; in the assay with SNB-19 CNS it was 69.6%; with U251 CNS, 60%; with PC-3 prostate, 68.4%. In addition, the growth in the assay with SK-MEL-5 melanoma was 23.6%; in the assay with UACC-62 melanoma, 44.8%; in the assay on LOX IMVI melanoma it was 32.2%; with SK-MEL-28 melanoma, 42.7%.
Turning to `CCc1nc2ccccc2[nH]1`, the growth with HCT-15 colon was 108%; in the assay with HT29 colon, 108%; in the assay on SNB-75 CNS it was 91.1%; with SNB-19 CNS, 98.3%; in the assay on U251 CNS, 106%; in the assay on PC-3 prostate, 101%. In addition, the growth in the assay with SK-MEL-5 melanoma is 110%; in the assay with UACC-62 melanoma, 98.9%; in the assay with LOX IMVI melanoma it was 107%; in the assay on SK-MEL-28 melanoma, 105%.
On to `O=C1NCC(=O)N(Cc2ccco2)[C@H]1Cc1ccccc1`, for which the growth in the assay with HCT-15 colon is 98.4%; in the assay with HT29 colon it was 103%; in the assay on SNB-75 CNS, 94.5%; with SNB-19 CNS, 94.5%; with U251 CNS, 88.6%; in the assay with PC-3 prostate it was 91%. Besides, the growth is 102% in the assay on SK-MEL-5 melanoma, 96.6% in the assay with UACC-62 melanoma, 95.6% in the assay on LOX IMVI melanoma and 107% in the assay with SK-MEL-28 melanoma.
In the case of `CCCCn1c(=O)[nH]c(N)c(C(c2ccc(F)cc2)c2c(N)[nH]c(=O)n(CCCC)c2=O)c1=O`, the growth is 95.7% with HCT-15 colon; 66.4% in the assay with HT29 colon; 62.2% in the assay with SNB-75 CNS; 74% in the assay with SNB-19 CNS; 65.3% with U251 CNS; 53.9% with PC-3 prostate. The growth in the assay with SK-MEL-5 melanoma is 36.7%; with UACC-62 melanoma, 55.6%; with LOX IMVI melanoma it was 58.9%; in the assay on SK-MEL-28 melanoma, 74.7%.
Consider `CCOC(=O)N1CCc2c(sc3c2C(=O)N[C@H](c2ccc(OC)cc2)N3)C1`, for which the growth was 106% with HCT-15 colon; 86.2% in the assay with HT29 colon; 91.7% in the assay with SNB-75 CNS; 90% in the assay with SNB-19 CNS; 96.7% with U251 CNS; 89.1% with PC-3 prostate. In addition, the growth is 99.1% in the assay on SK-MEL-5 melanoma, 91.8% with UACC-62 melanoma, 101% in the assay on LOX IMVI melanoma and 109% in the assay on SK-MEL-28 melanoma.
As to `CN(C)c1ccc2cc(-c3ccccc3F)c(N)nc2c1`, the growth is 37.4% with HCT-15 colon; 1.79% (active) in the assay with HT29 colon; 11.3% in the assay on SNB-75 CNS; 55.1% in the assay with SNB-19 CNS; 16.8% with U251 CNS; 31.6% in the assay on PC-3 prostate. In addition, the growth was -18.8% (active) in the assay on SK-MEL-5 melanoma, 40.2% in the assay on UACC-62 melanoma, 33.4% with LOX IMVI melanoma and 58% in the assay with SK-MEL-28 melanoma.
For `CNC(=O)NCC1OC(n2cnc3c(NC(=O)Nc4ccccc4)ncnc32)C2OC(C)(C)OC12` (stereo not given), the growth in the assay on HCT-15 colon is 97.5%; with HT29 colon, 98.5%; with SNB-75 CNS it was 59.7%; in the assay with SNB-19 CNS, 85.3%; in the assay on U251 CNS, 94.1%; with PC-3 prostate, 71%. Besides, the growth with SK-MEL-5 melanoma is 86.2%; in the assay with UACC-62 melanoma, 91.5%; in the assay with LOX IMVI melanoma, 100%; with SK-MEL-28 melanoma, 91.7%.
Turning to `Cc1c(C(=O)O)nnn1-c1nccs1`, the growth in the assay on HCT-15 colon is 98%; in the assay on HT29 colon, 89.7%; with SNB-75 CNS it was 81.8%; in the assay on SNB-19 CNS it was 98.1%; in the assay on U251 CNS, 92.1%; with PC-3 prostate, 89.4%. Besides, the growth in the assay with SK-MEL-5 melanoma was 99.6%; in the assay with UACC-62 melanoma, 96.2%; in the assay on LOX IMVI melanoma, 96.7%; in the assay on SK-MEL-28 melanoma it was 108%.

Source of the values: PubChem BioAssay (NCI).
